Structures can show the parent of a compound that is named as a salt. ± gives the standard deviation of the averaged measurements.
How the values were obtained:
[1] = system: Saccharomyces cerevisiae BY4741 SeMeCo community; test: mean cell size (pixel area) (pixels); higher = larger cells; conditions: 10 µM; 24 h; SM minimal medium
How it was run: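 Harmony analysis of automated confocal images of paraformaldehyde-fixed yeast gave the mean cell pixel area per well. The yeast was a Saccharomyces cerevisiae BY4741 community carrying four plasmids, each with a fluorescent marker and each complementing one auxotrophy, incubated for 24 h in SM medium containing drug at a final 10 µM in 384-well plates. Results are averaged over 3 replicates. Same SeMeCo high-content imaging drug screen: Selleck FDA-approved drugs at 10 µM, 24 h in SM medium, 384-well plates, 3 replicates.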

[2] = system: Saccharomyces cerevisiae BY4741 SeMeCo community; test: z-score of prototroph abundance vs DMSO median; higher = larger share of this subpopulation than in DMSO controls; conditions: 10 µM; 24 h; SM minimal medium; subpopulation (auxotrophy): Prototroph
How it was run: (§1)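 A community of Saccharomyces cerevisiae BY4741 was built from four plasmids that each restored one auxotrophy and encoded a distinct fluorescent protein. Pre-grown overnight to OD600 1.0 and diluted to 0.3, it was dispensed at 70 µl into 384-well plates acoustically predosed with library drugs for a final 10 µM, and grown 24 h in minimal SM medium. Cells were then paraformaldehyde-fixed and imaged by automated confocal microscopy. Thresholds and autofluorescence correction came from single-auxotroph fluorescent strains, and each subpopulation's abundance was scored as a z-score relative to the vehicle-well median.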

[3] = system: Saccharomyces cerevisiae BY4741 SeMeCo community; test: z-score of subpopulation abundance vs DMSO median, subpopulation auxotrophic for M; higher = larger share of this subpopulation than in DMSO controls; conditions: 10 µM; 24 h; SM minimal medium; subpopulation (auxotrophy): M
How it was run: as §1

[4] = system: Saccharomyces cerevisiae BY4741 SeMeCo community; test: z-score of subpopulation abundance vs DMSO median, subpopulation auxotrophic for L; higher = larger share of this subpopulation than in DMSO controls; conditions: 10 µM; 24 h; SM minimal medium; subpopulation (auxotrophy): L
How it was run: as §1

[5] = system: Saccharomyces cerevisiae BY4741 SeMeCo community; test: z-score of subpopulation abundance vs DMSO median, subpopulation auxotrophic for U; higher = larger share of this subpopulation than in DMSO controls; conditions: 10 µM; 24 h; SM minimal medium; subpopulation (auxotrophy): U
How it was run: as §1

[6] = system: Saccharomyces cerevisiae BY4741 SeMeCo community; test: z-score of subpopulation abundance vs DMSO median, subpopulation auxotrophic for LU; higher = larger share of this subpopulation than in DMSO controls; conditions: 10 µM; 24 h; SM minimal medium; subpopulation (auxotrophy): LU
How it was run: as §1

[7] = system: Saccharomyces cerevisiae BY4741 SeMeCo community; test: z-score of subpopulation abundance vs DMSO median, subpopulation auxotrophic for LM; higher = larger share of this subpopulation than in DMSO controls; conditions: 10 µM; 24 h; SM minimal medium; subpopulation (auxotrophy): LM
How it was run: as §1

[8] = system: Saccharomyces cerevisiae BY4741 SeMeCo community; test: z-score of subpopulation abundance vs DMSO median, subpopulation auxotrophic for HM; higher = larger share of this subpopulation than in DMSO controls; conditions: 10 µM; 24 h; SM minimal medium; subpopulation (auxotrophy): HM
How it was run: as §1

[9] = system: Saccharomyces cerevisiae BY4741 SeMeCo community; test: z-score of subpopulation abundance vs DMSO median, subpopulation auxotrophic for HU; higher = larger share of this subpopulation than in DMSO controls; conditions: 10 µM; 24 h; SM minimal medium; subpopulation (auxotrophy): HU
How it was run: as §1

[10] = system: Saccharomyces cerevisiae BY4741 SeMeCo community; test: z-score of subpopulation abundance vs DMSO median, subpopulation auxotrophic for UM; higher = larger share of this subpopulation than in DMSO controls; conditions: 10 µM; 24 h; SM minimal medium; subpopulation (auxotrophy): UM
How it was run: as §1

[11] = system: Saccharomyces cerevisiae BY4741 SeMeCo community; test: z-score of subpopulation abundance vs DMSO median, subpopulation auxotrophic for HL; higher = larger share of this subpopulation than in DMSO controls; conditions: 10 µM; 24 h; SM minimal medium; subpopulation (auxotrophy): HL
How it was run: as §1

[12] = system: Saccharomyces cerevisiae BY4741 SeMeCo community; test: z-score of subpopulation abundance vs DMSO median, subpopulation auxotrophic for HLU; higher = larger share of this subpopulation than in DMSO controls; conditions: 10 µM; 24 h; SM minimal medium; subpopulation (auxotrophy): HLU
How it was run: as §1

[13] = system: Saccharomyces cerevisiae BY4741 SeMeCo community; test: z-score of subpopulation abundance vs DMSO median, subpopulation auxotrophic for HLM; higher = larger share of this subpopulation than in DMSO controls; conditions: 10 µM; 24 h; SM minimal medium; subpopulation (auxotrophy): HLM
How it was run: as §1

[14] = system: Saccharomyces cerevisiae BY4741 SeMeCo community; test: z-score of subpopulation abundance vs DMSO median, subpopulation auxotrophic for HUM; higher = larger share of this subpopulation than in DMSO controls; conditions: 10 µM; 24 h; SM minimal medium; subpopulation (auxotrophy): HUM
How it was run: as §1

[15] = system: Saccharomyces cerevisiae BY4741 SeMeCo community; test: z-score of subpopulation abundance vs DMSO median, subpopulation auxotrophic for LUM; higher = larger share of this subpopulation than in DMSO controls; conditions: 10 µM; 24 h; SM minimal medium; subpopulation (auxotrophy): LUM
How it was run: as §1

[16] = system: Saccharomyces cerevisiae BY4741 SeMeCo community; test: z-score of subpopulation abundance vs DMSO median, subpopulation auxotrophic for HLUM; higher = larger share of this subpopulation than in DMSO controls; conditions: 10 µM; 24 h; SM minimal medium; subpopulation (auxotrophy): HLUM
How it was run: as §1

[17] = system: Saccharomyces cerevisiae BY4741 SeMeCo community; test: z-score of subpopulation abundance vs DMSO median, subpopulation auxotrophic for H; higher = larger share of this subpopulation than in DMSO controls; conditions: 10 µM; 24 h; SM minimal medium; subpopulation (auxotrophy): H
How it was run: as §1

| Structure (SMILES) | mean cell size [1] | z-score of prototroph abundance [2] | z-score of subpopulation abundance [3] | z-score of subpopulation abundance [4] | z-score of subpopulation abundance [5] | z-score of subpopulation abundance [6] | z-score of subpopulation abundance [7] | z-score of subpopulation abundance [8] | z-score of subpopulation abundance [9] | z-score of subpopulation abundance [10] | z-score of subpopulation abundance [11] | z-score of subpopulation abundance [12] | z-score of subpopulation abundance [13] | z-score of subpopulation abundance [14] | z-score of subpopulation abundance [15] | z-score of subpopulation abundance [16] | z-score of subpopulation abundance [17] |
| --- | --- | --- | --- | --- | --- | --- | --- | --- | --- | --- | --- | --- | --- | --- | --- | --- | --- |
| NCC[C@H](O)C(=O)N[C@@H]1C[C@H](N)[C@@H](O[C@H]2O[C@H](CN)[C@@H](O)[C@H](O)[C@H]2O)[C@H](O)[C@H]1O[C@H]1O[C@H](CO)[C@@H](O)[C@H](N)[C@H]1O [Amikacin disulfate] | 11.9 ± 0.14 | 0.25 | -0.8 | 0.46 | 0.78 | 0.07 | -0.17 | -1.21 | -0.01 | 0.57 | -0.25 | 0.12 | -0.68 | -0.51 | -0.03 | 0.42 | – |
| O=C(Nc1c(Cl)cncc1Cl)c1ccc(OC(F)F)c(OCC2CC2)c1 [Roflumilast] | 12.4 ± 0.14 | 0.36 | 0.29 | -0.2 | 0.07 | 0.34 | -0.1 | -0.18 | 0.22 | 0.24 | -0.5 | -0.37 | -0.77 | -0.17 | -0.56 | -0.84 | -0.65 |
| Cn1nnc(-c2ccc(-c3ccc(N4C[C@H](COP(=O)(O)O)OC4=O)cc3F)cn2)n1 [Tedizolid Phosphate] | 12.5 ± 0.29 | 1.14 | -0.15 | -1.36 | 0.63 | -0.94 | -2.14 | -0.87 | -0.46 | -0.77 | -0.86 | -0.8 | -0.8 | -0.98 | -1.05 | -0.73 | -0.61 |
| CCCCNc1ccc(C(=O)OCCN(C)C)cc1 [Tetracaine HCl] | 12.52 ± 0.015 | -0.78 | 0.03 | -0.03 | 0.72 | 1.2 | 0.43 | 0.5 | 0.08 | 0.04 | 0 | -0.27 | 0.52 | 0.58 | 0 | 0.94 | -0.2 |
| Cc1ccc(Nc2c(F)cccc2Cl)c(CC(=O)O)c1 [Lumiracoxib] | 12.9 ± 0.21 | 1.08 | 0.63 | -1.37 | -0.66 | -1.15 | 0.14 | 0 | -1.07 | -0.4 | -0.22 | -0.53 | 3.33 | -1.5 | -0.56 | -0.5 | -0.79 |
| CN(C)CCc1c[nH]c2ccc(Cn3cncn3)cc12 [Rizatriptan Benzoate] | 12.63 ± 0.099 | 0.05 | -0.1 | 0.9 | -0.69 | 0.31 | 1.18 | 0.65 | -0.96 | -1.14 | 0.75 | 0.78 | 0.35 | -0.59 | -0.44 | 0.89 | 0.25 |
